Assay results as given in PubChem BioAssay (NCI).
About 83,000 compounds went through this panel and 20% of them were active in at least one assay; those are over-represented in the sample as a whole.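 48-hour exposure, single concentration, 96-well plates; percent growth endpoint where 0 means no net growth. Active: below 10.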 Unmarked numbers belong to inactive results. The source made the active and inactive calls.

tested on: KM12 colon; assay: NCI-60 one-dose screen, 48 h (100 = growth as untreated, 0 = no growth, -100 = all killed); settings: 10 µM unless noted
Procedure: Growth inhibition of the KM12 human tumor cell line is measured as a screen for anti-cancer activity. Cells are grown in 96 well plates and exposed to the test compound for 48 hours. Compounds are tested at a single concentration, which is 10^-5 M for most compounds. The reported endpoint is percent growth (GI% or GIPRCNT), where numbers from 0 - 100% represent growth inhibition, and numbers from -100% - 0 represent cell death. For example, a value of 40 represents 60% growth inhibition. A value of 0 means no net growth occurred over the course of the experiment. A value of -40 indicates 40% of cells at the beginning of the experiment died by the end of the experiment. A value of -100 means all cells are dead at the end of the experiment.
NCI-60 Human Tumor Cell Lines Screen was performed using the standard one-dose NCI protocol, which is described in more detail at https://dtp.cancer.gov/discovery_development/nci-60/default.htm.
Compounds with GIPRCNT values below 10 were considered active. Activity score was based on GIPRCNT using the following formula: […]
Score is 0 for GIPRCNT values of 100 or above, 50 for GIPRCNT values of 0, and 100 for GIPRCNT values of -100.

Row | Compound | growth
1 | C/C=C1/CN(CCCCC)CC[C@H]1C(=O)c1cc2ccccc2[nH]1 | 109%
2 | COc1cc([C@@H](CCO)C[C@H](C)c2ccc3ccccc3c2)cc(OC)c1OC | 26.3%
3 | O=S(=O)(NCCNc1nccc(-c2c(-c3ccc(F)c(O)c3)nc3sccn23)n1)c1ccc(Cl)cc1 | 12.6%
4 | CN(C)CCCNC(=O)c1cncnc1Nc1ccc2c(ccn2Cc2cccc(F)c2)c1 | 98%
5 | CN1CC(c2ccc(Br)cc2)C(C(=O)c2ccc(Br)cc2)C12C(=O)Nc1ccccc12 (stereo not given) | 75%
6 | Cc1cn(C)cn1 | 105%
7 | CN(C)c1ccc(CNCCO)cc1 | 105%
8 | CCOc1ccc(NC(=O)Nc2ccc(OCC)cc2)cc1 | 102%
9 | Cc1ccccc1N1CCN(C(=S)c2ccccc2)CC1 | 112%
10 | COc1cc(Cc2cc(OC)c(O)c(OC)c2)cc(OC)c1O | 55.7%
11 | COc1ccc(C2CC(c3ccccc3)=NN2C(=O)c2cc(OC)c(OC)c(OC)c2)cc1O (stereo not given) | 26.3%
12 | COc1cc(O)c2c(=O)c3c(CC=C(C)C)cc(OC)c(O)c3oc2c1 | 23.2%
13 | OC1CSSC1Cn1cnc2c(Nc3ccc(OCc4cccc(F)c4)c(Cl)c3)ncnc21 (stereo not given) | -60.3% (active)
14 | COC(=O)c1c2c(c(C)[n+]([O-])c1C)C(=O)C(NCc1ccccc1)=CC2=O | 26.4%
15 | O=C(/C=C/c1cccc(Oc2ccccc2)c1)c1ccc(Nc2nc(Nc3ccc(F)cc3)nc(Nc3ccc(Cl)cc3)n2)cc1 | 105%
16 | COc1ccc(/C=C2\c3cc(OC)c(OC)c(OC)c3CC[C@@H]2O)cc1F | 22.9%
17 | O=C1Nc2ccc(Cl)cc2/C1=C/c1ccc[nH]1 | 13.5%
18 | NC(=O)c1ccccc1OCC(=O)Nc1ccc(Cl)c(Cl)c1 | 100%
19 | COc1ccc(CN2C(=O)OC(C)(COC(C)=O)C2=O)cc1 (stereo not given) | 112%
20 | O=c1cc(C(F)(F)F)c2cc(-c3cc4ccccc4c(=O)o3)c(O)cc2o1 | 76.5%

Row | Compound | growth
21 | Cc1c(C(C)(C)O)cn2ncnc(Oc3ccc(NC(=O)Nc4ccc(Cl)c(C(F)(F)F)c4)c(F)c3)c12 | 43.6%
22 | COc1ccc(CNc2ccc3nc(NC(=O)CN4CCCCCC4)sc3c2)cc1 | 89.2%
23 | COc1c2c(cc3c1C(=O)N[C@@H]1[C@@H](O)[C@@H](O)[C@H](O)C[C@@H]31)OCCO2 | 99.1%
24 | COC1/C=C/OC2(C)Oc3c(C)c(O)c4c(O)c(c(/C=N/N(c5ccccc5)c5ccccc5)c(O)c4c3C2=O)NC(=O)C(C)=C/C=C/C(C)C(O)C(C)C(O)C(C)C(OC(C)=O)C1C (stereo not given) | 55.6%
25 | COc1ccc(/C=N/NC(=O)Cn2c(-c3ccc(S(C)(=O)=O)cc3)nc3ccccc32)cc1 | 104%
26 | N#Cc1ccccc1-c1ccc(CN2C(=O)S/C(=C\c3ccc(Br)cc3)C2=O)cc1 | 98.9%
27 | CS(=O)(=O)Nc1cc(-c2ccc3ncnc(Nc4ccc(F)c(Cl)c4)c3c2)ccc1Cl | 52.7%
28 | O=S(O)c1cc(Cl)cc(Cl)c1OCc1ccccc1 | 105%
29 | CCn1cc(C(=O)O)c(=O)c2cc(F)c(N3CCN(CC(=O)Nc4ccccc4)C(C)C3)c(F)c21 (stereo not given) | 99.9%
30 | c1ccc(Cn2cc3c(c2-c2ccccc2)CCc2cnoc2-3)cc1 | 27.7%
31 | COC(=O)[C@@]1(C)CC[C@]2(C)CC[C@]3(C)C4=CC=C5C(=CC(=O)C(O)=C5C)[C@]4(C)[C@@H](O)C[C@@]3(C)[C@@H]2C1 | 77.6%
32 | Cc1cccc(NC(=O)N/C(N)=N/c2nc3ccccc3s2)c1 | 25.1%
33 | Cc1ncc(C(=O)Nc2ccc(CN3CCN(C)CC3)c(C(F)(F)F)c2)cc1C#Cc1cnc(N)c2ccc(C#N)cc12 | 3.87% (active)
34 | Cn1c(=O)c2[nH]c(SC/C(=N/O)c3ccc(Br)cc3)nc2n(C)c1=O | 56.9%
35 | CCCCCCCCCCCCCCCCCCOc1ccccc1CC(=O)NCC[N+](C)(C)C | -27% (active)
36 | c1ccc2cc(Cn3cc(CSc4nc5ccccc5s4)nn3)ccc2c1 | 100%
37 | Cc1cccc(NC(=O)Cn2cc(CN3CCN(c4ccnc5cc(Cl)ccc45)CC3)nn2)c1 | 81.6%
38 | CCCCO[C@@H]1C=C2[C@H]3CC(C)(C)C(=O)C[C@]3(C(=O)O[C@@H]3O[C@H](CO[C@@H]4O[C@H](CO)[C@@H](OC5OC(C)C(O)C(O)C5O)[C@H](O)[C@H]4O)[C@@H](O)[C@H](O)[C@H]3O)CC[C@@]2(C)[C@]2(C)CC[C@H]3C(C)(C)C(=O)CC[C@]3(C)[C@@H]12 (stereo not given in full) | 75.2%
39 | COc1ccc(-c2cc(-c3cccnc3)nc3sc4c(N)c(C(C)=O)c(-c5ccccc5)nc4c23)cc1OC | 76.2%
40 | CC1(C)CC[C@]2(CO)CC[C@]3(C)[C@](O)([C@H](O)C[C@@H]4[C@@]5(C)CCCNC(C)(C)[C@@H]5CC[C@]43C)[C@@H]2C1 | 95%
